Compound activity from PubChem.
HepG2 tox: HepG2 cytotoxicity, counter-screen for TGF-b inhibitors. HepG2 CAGA-GFP viability, ATP luminescence, 18 h. Potency, µM (doses to about 46.1 µM), without a hit: at the highest dose activity change, negative = cytotoxicity, actives largely listed as cytotoxic. 0.76% of 410,000 active
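HepG2 CAGA-GFP cells (1000/well, DMEM with 1% FBS) received compound, then TGF-beta at 500 pg/mL final, and were incubated 18 hours at 37 degrees C. Viability was read by CellTiter-Glo luminescence. Media-only wells were set as complete cell-killing and DMSO as no toxicity.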
TGFb inhibitor: TGF-b pathway inhibition; 1.2% of 410,000 active; Potency, µM (highest dose often 46.1 µM), without a hit: at the top dose activity, negative = inhibition, actives largely listed as inhibitors; HepG2 CAGA-GFP TGF-b/SMAD3 reporter, GFP fluorescence, 18 h; TGF-beta stimulated, 500 pg/mL final; also: % is scaled to controls: 0 for no effect and ±100 for the full control effect; nearly all actives have a fitted effect of over 65% in size
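HEPG2 CAGA-GFP, 1000 cells/well; 2 h settle, 37 C; cpd via pin tool; TGF-b 500 pg/mL final; 18 h, 37 C; GFP imaging ex488/em500-530; %Activity normalised to -TGF-b and +DMSO controls; CRC fit, curve class.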
KB-V1 MDR tox: KB-V1 MDR subline cytotoxicity. KB-V1 MDR cells viability, CellTiter-Glo, 72 h. Potency, µM (titrated, usually from 46.1 µM), usual class: cytotoxic. 3.4% of 400,000 active. AID 1347076; also: % is scaled to controls: 0 for no effect and ±100 for the full control effect; nearly all actives have a fitted effect of over 60% in size
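In this primary screen, KB-V1 cells overexpressing P-gp are incubated with library compounds (lowest to highest concentration) for 72 h at 37 degrees C before a luminescent ATP viability read.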
ATXN viability: viability counter-screen for ATXN expression inhibitors. Potency, µM (series often up to 56.7 µM), hits mostly cytotoxic. 0.49% of 400,000 active. S2 cells (HEK-293 line with an ATXN2-luciferase reporter) viability, CellTiter-Fluor protease fluorescence, 24 h; also: nearly all actives have a fitted effect of over 40% in size
KB-3-1 tox: kills parental KB-3-1 adenocarcinoma cells | AID 1347075 | KB-3-1 viability, CellTiter-Glo ATP luminescence, 72 h | Potency, µM (titrated, usually from 46.1 µM), usual class: cytotoxic | 1.4% of 400,000 active; also: % is scaled to controls: 0 for no effect and ±100 for the full control effect; nearly all actives have a fitted effect of over 60% in size
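Parental KB-3-1 adenocarcinoma cells in phenol-red-free DMEM with 10% FBS were pin-treated with compounds at several concentrations, incubated 72 h at 37 °C, and viability read by CellTiter-Glo luminescence; concentration-effect curves were fitted after normalization.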
ATXN2 expr inh: inhibitors of ATXN2 expression; HEK-293 ATXN2-luciferase reporter, luminescence, 24 h; 0.72% of 360,000 active; Potency, µM (doses to about 57 µM), for inactives: at the top dose activity change, negative = inhibition, actives largely listed as inhibitors; AID 1745845; also: % is scaled to controls: 0 for no effect and ±100 for the full control effect; nearly all actives have a fitted effect of over 55% in size
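ATXN2-luciferase reporter cells (luciferase flanked by upstream and downstream ATXN2 gene portions) were treated 24 h at 37 °C with compounds at up to 57 uM. SteadyGlo luminescence gave expression; GF-AFC fluorescence gave viability.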
Active calls of the source: *; i = inactive; ? = inconclusive; / = not tested or not shown; ! = a repeat was not active. A selection: hits, their analogues and other compounds. The true share with any hit is near 5.9%. Calls follow the shape of the dose curve; as a rule, active = well fitted curve in the direction sought with a large enough effect; inconclusive = small, poorly fitted or top-dose-only effect, or another doubt; inactive = no such curve, though single readings can be large; an effect the other way counts as inactive or inconclusive. Potency is read from the fitted curve at half-maximal effect.

SMILES	HepG2 tox	TGFb inhibitor	KB-V1 MDR tox	ATXN viability	KB-3-1 tox	ATXN2 expr inh
O=C(C1CC(c2ccc(F)cc2)=NO1)N1CCN(Cc2ccccc2)CC1 (stereo not given)	4%	4%	i	i	i	-13%
O=C(N/N=C/c1cn(-c2cccs2)nc1-c1ccccc1)c1ccccc1Br	-1%	-4%	i	i	i	35%
CC1=C(C(=O)Nc2ccccc2)C(c2ccc[nH]2)n2ncnc2N1 (stereo not given)	8%	12%	i	/	?	/
Cc1ccc(CNC(=O)c2nc(S(=O)(=O)Cc3ccc(C)cc3)ncc2Cl)cc1	-50%	?	?	i	?	5%
Cc1cscc1-c1cc2nc(NCCCN(C)C)n(C)c(=O)c2s1	-11%	-8%	i	i	i	-17%
CC(C)(C)C(=O)Nc1ccccc1C(=O)Nc1cc(Cl)ccc1Cl	1%	0%	16µM*	i	i	1%
COc1ccccc1/C=N/Nc1cc(C)nc2ccc(C)cc12	-11%	3%	i	i	i	27%
COc1cccc(C(=O)Nc2nc(-c3nnn(-c4cccc(Cl)c4C)c3C)ns2)c1	-52%	?	i	i	15µM*	-1%
COc1ccc(-n2sc3ccccc3c2=O)cc1	13µM*	20µM*	?	/	?	?
O=C(c1cccc(S(=O)(=O)N2CCCCC2)c1)N1CCCCC1	3%	-25%	15µM*	i	i	5%
COc1cccc(/C=C(\C#N)C(=O)Nc2ccc(NC(C)=O)cc2)c1OC	1%	6%	/	/	/	/
Cc1nc2ccccc2n1CC(O)Cn1c2ccccc2c2ccccc21 (stereo not given)	-19%	17%	?	?	18µM*	?
COc1cc(C2c3cc4c(cc3C(OC3OC5COC(c6cccs6)OC5C(O)C3O)C3COC(=O)C23)OCO4)cc(OC)c1O (stereo not given)	-17%	23%	i	?	4.1µM*	0.32µM*
CCOc1ccc(/C=C/C(O)=C2/C(=O)N(C)C3(C)CC2c2ccccc2O3)cc1OC (stereo not given)	-9%	-19%	?	i	23µM*	?
COc1ccc(CC(N)c2csc(NC(=O)C(c3ccccc3)c3ccccc3)n2)cc1 (stereo not given)	11µM*	?	21µM*	?	?	?
Cn1c2ccccc2c2cc(/C=N/NC(=O)c3ccccc3F)ccc21	-23%	-2%	i	i	i	0%
CCc1ccc(C(=O)Nc2cc(CN3CCN(C)CC3)cc(C(F)(F)F)c2)cc1C#Cc1cnc2ccnn2c1	/	/	/	/	/	24µM*
C/C(=N\NC(=O)c1ccccc1)c1ccccc1F	13%	20%	i	i	i	73%
Cc1ccc(S(=O)(=O)N2CCOCC2)cc1C(=O)OCC(=O)N1CCc2ccccc2C1	8%	-8%	12µM*	i	i	7%
Cc1cccc(-n2c(C)nnc2SCC(=O)NC(C)c2ccco2)c1 (stereo not given)	-41%	3%	i	/	i	/
Cc1ccc(S(=O)(=O)NCCC(c2ccc(F)cc2)c2ccco2)cc1 (stereo not given)	-25%	-25%	21µM*	i	?	3%
COc1ccc(CN2CCOc3ccc(CN4CCC(Oc5cccnc5)CC4)cc3C2)cc1	/	/	/	i	/	/
CCCCNc1ncnc2c1cnn2Cc1ccc(Cl)cc1	-27%	-13%	i	i	?	-24%
Cc1c(NC(=O)COC(=O)c2cc(-c3ccc(-c4ccccc4)cc3)nc3ccccc23)c(=O)n(-c2ccccc2)n1C	-52%	0%	4.6µM*	?	9.2µM*	15%
O=S(=O)(c1ccccc1)c1nnn2c1nc(NC1CCCCC1)c1sccc12	3%	22%	i	/	i	/
SMILES	HepG2 tox	TGFb inhibitor	KB-V1 MDR tox	ATXN viability	KB-3-1 tox	ATXN2 expr inh
Cc1ccc(CNC(=O)C(C)n2nc(C)c3sc4ccccc4c3c2=O)cc1 (stereo not given)	-2%	12%	i	/	i	/
COc1ccc(N(CC(=O)NCc2cccc(OC)c2)S(=O)(=O)c2c(C)noc2C)cc1	4%	2%	13µM*	i	i	13%
CCc1cccc(-n2nnc(-c3nsc(NC(=O)c4cccs4)n3)c2C)c1	16µM*	?	/	/	/	/
Cc1cc(C)c(NC(=O)C(=O)NCC(c2cccnc2)N2CCN(c3ccccc3F)CC2)c(C)c1 (stereo not given)	-13%	-4%	i	/	i	/
Cc1cccn2c(=O)c3cc(C(=O)NC4CCCC4)n(C)c3nc12	-1%	-12%	i	i	10µM*	-10%
COc1cc(/C=C2/CCCC(C(=O)C(F)(F)F)=C2O)ccc1O	-11%	9%	i	i	i	31%
Cc1ccc(C)c(CSc2nc3[nH]ncc3c(=O)[nH]2)c1	-27%	0%	0.52µM*	i	1.2µM*	-11%
Cc1ccc(C(=O)Nc2cccc(S(=O)(=O)N3CCCCC3)c2)cc1[N+](=O)[O-]	-8%	?	?	?	21µM*	?
CCC(C)c1ccccc1NC(=O)COC(=O)c1ccc2[nH]c3c(c2c1)CCCC3 (stereo not given)	-25%	?	21µM*	?	?	?
CN(C)CCN(C(=O)c1ccc(S(=O)(=O)N2CCCC2)cc1)c1nc2ccc(Br)cc2s1	-13%	-14%	i	i	i	1%
CCCN(Cc1nnc(-c2ccccc2Cl)o1)C(=O)COc1ccc(Cl)cc1	-9%	-11%	4.1µM*	?	i	3%
Clc1ccc(-n2ncc3c(NCc4ccccn4)ncnc32)cc1	0%	-4%	23µM*	i	i	70%
CCCCCCCCCCCCCCCC[n+]1ccc(C(N)=O)cc1	-69%	?	i	?	?	?
Cc1nnc(SCC(=O)N2CC(=O)Nc3ccccc32)n1Cc1ccccc1	-1%	-4%	i	i	i	1%
N#Cc1ccccc1NC(=O)CSc1nnc(-c2ccccc2)n1-c1ccccc1	-36%	-9%	15µM*	i	?	1%
Cc1ccc(CC(=O)Nc2ccc3c(c2)N(C)C(=O)c2ccccc2S3)cc1	-6%	-28%	18µM*	i	i	-37%
Cc1ccc(C)c(C(=O)N2CCC(C3(c4ccccn4)NC(=O)N(CC4CCCO4)C3=O)CC2)c1 (stereo not given)	/	/	/	i	/	/
CCN(CC)CCNC(=O)Nc1ccc2c(c1)N(Cc1ccccc1)C(=O)c1ccccc1S2	-107%	/	/	/	/	/
O=C(/C=C/c1cccnc1)c1ccc(F)c(F)c1	-6%	-9%	i	i	?	-21%
